The source of these data is PubChem BioAssay (NCI).

This is part of a sample that, as a whole, favours compounds with a hit. Of some 83,000 tested, about 20% had one in any assay.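 Cells were grown in 96-well plates and exposed to the test compound at a single concentration for 48 hours; results are reported as percent growth, with values below 10 considered active.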 Values without a mark were called inactive. Active and inactive are the calls of the source.

The experiment has as its system BT-549 breast. As to the kind of experiment: NCI-60 one-dose screen, 48 h (100 = growth as untreated, 0 = no growth, -100 = all killed). Particulars: 10 µM unless noted.
As to `CC1(C)CC[C@]2(C(=O)N3CCOCC3)CC[C@]3(C)C(=CC[C@@H]4[C@@]5(C)C/C(=C/c6ccncc6)C(=O)C(C)(C)[C@@H]5CC[C@]43C)[C@@H]2C1`, the growth was -2.62% (active).

For the compound `O=C(Nc1cccnc1Nc1ccc(Cl)cc1)c1cn(Cc2ccc(F)cc2)nn1`, the growth was 88%.

Take `C=C1C(=O)O[C@H]2[C@H]1CC/C(CNC(=O)c1cc3ccccc3[nH]1)=C\CC[C@@]1(C)O[C@@H]21`: the growth is -79.8% (active).

In the case of `C=CCN=C(N)SCCCCCCSC(N)=NCC=C`, the growth was 84.9%.

For the compound `CNC(=O)c1c(NC(=O)c2ccc(C(C)(C)C)cc2)sc2c(CN(C)C)c(O)ccc12`, the growth was 71.9%.

In the case of `COc1ccc(C/C(C)=C(\c2ccc(O)cc2)c2ccc(OCCN3CCCC3)cc2)cc1`, the growth was 110%.

For the compound `S=c1ssnc1-c1cccs1`, the growth was 116%.

For `COc1cc(/C=C/c2cc(/C=C/c3ccc(O)c(OC)c3)n(C(=O)Nc3ccc(F)cc3)n2)ccc1O`, the growth was -8.33% (active).

With `COc1cc2c3c(n(CCCCNCCCn4c5c(c6cc(OC)c(OC)cc6c4=O)C(=O)c4cc6c(cc4-5)OCO6)c(=O)c2cc1OC)-c1cc2c(cc1C3=O)OCO2`, the growth was 106%.

For the compound `COc1cc(-c2cc(-c3ccc(Nc4ncnc5cc(Cl)ccc45)cc3)nc(N3CCN(C)CC3)n2)cc(OC)c1OC`, the growth was 94.5%.

Turning to `COc1cc(C(=O)/C=C/c2ccc(N3CCN(C)CC3)cc2)cc(OC)c1OC`, the growth is 100%.

`Cc1ccc2[nH]c(=O)c3c(c2c1)OC(N)=C(C#N)C31C(=O)c2cccc3cccc1c23` (stereo not given): the growth was 102%.

On to `Cn1c(=O)c2c(nc(NC3=NS(=O)(=O)c4ccccc43)n2Cc2ccccc2)n(C)c1=O`, for which the growth was 106%.

Turning to `COc1ccc(C/C(C)=C(/c2ccc(OCCN3CCCCCC3)cc2)c2ccc(OC(=O)NCc3ccccc3)cc2)cc1`, the growth was 100%.

As for `Cn1cc(-c2csc(-c3cn(C(=O)OC(C)(C)C)c4ccccc34)n2)c2ccnc(Cl)c21`, the growth is 84.2%.

As to `CCN(C(=O)N1CCN(c2cc3c(cc2F)c(=O)c(C(=O)O)cn3C2CC2)CC1)c1nc(-c2ccc(C)cc2)cs1`, the growth was -11.3% (active).

With `COC(=O)c1nc(-c2ccccc2)oc1S(=O)(=O)N1CCC(C(N)=O)CC1`, the growth is 76.2%.

`CCCCSCC(=O)c1ccccc1`: the growth is 99.9%.

In the case of `Cc1ccc(Nc2nc(-c3ccc(F)cc3)c(C#N)c(=O)n2C)cc1`, the growth is 52.8%.

For the compound `COc1cccc(OC)c1Oc1c(-c2nc3ccccc3s2)c(C)nn1-c1ccccc1`, the growth was 36.3%.

As to `Cc1ccccc1CNc1c2ccccc2nc2ccccc12`, the growth is 55.9%.

Regarding `COc1ccc2nc3ccccc3c(NCc3ccc(F)cc3)c2c1`, the growth is 35%.

Take `O=C1NC(=O)c2c1c1c3ccccc3[nH]c1c1oc3cc(Br)ccc3c21`: the growth was 81.3%.

For `COc1ccc(-c2nnc(SCC(=O)Nc3ccc(/C(C)=N\O)cc3)n2-c2ccccc2)cc1OC`, the growth was 65.2%.

Regarding `CC1=CCC[C@@H]2C1(C)CC[C@H](C)[C@@]2(C)CC1=CC(=O)C(SC(C)(C)C)=CC1=O` (stereo not given in full), the growth was 80.5%.

For `CCn1cc(CNc2ccc(C(=O)Nc3cc4cc(OC)c(OC)cc4c(C)n3)cc2)c(C)n1`, the growth was -4.64% (active).

Take `CCCCN1C(=O)/C(=c2\sc3n(c2=O)NC2C(N=3)N(CC)C(=O)N2CC)c2ccccc21` (stereo not given): the growth was 73.4%.

On to `NC(=O)c1c(NC(=O)c2ccc(Cl)cc2)sc2c1CCC(=O)C2`, for which the growth was 25.1%.

As to `CC1(C)CC[C@]2(C(=O)O)CC[C@]3(C)C(=CC[C@@H]4[C@@]5(C)C[C@@H](Cc6cn([C@@H]7O[C@H](CO)[C@@H](O)[C@H](O)[C@H]7O)nn6)[C@H](O)C(C)(C)[C@@H]5CC[C@]43C)[C@@H]2C1`, the growth is 101%.

With `CCNCc1ccc(O)c2ncccc12`, the growth was 40.8%.

Consider `CC(C)c1ccc(C(=O)Nc2sc3cc(O)ccc3c2C#N)cc1`, for which the growth was 20.8%.

Consider `CCOC(=O)c1c(NC(=O)CSc2n[nH]c3nc4ccccc4n23)sc(CC)c1C`, for which the growth was 137%.

In the case of `COc1cccc(/C=C/C(=O)c2cc3c(N)c(C(=O)Nc4cccc(Cl)c4C)sc3nc2C)c1`, the growth is -22.3% (active).

`Cc1nn(-c2ccccc2)c(N2CCCCC2)c1/C=N/NC(=O)Cn1c(=O)sc2ccccc21`: the growth was 79.9%.

Consider `COC(=O)Cc1nc(C#N)c(N(C)C)o1`, for which the growth is 92.6%.

With `N=C(N)c1ccc(-c2ccc(-c3ccc(Cl)cc3Cl)s2)cc1F`, the growth is 84.8%.

As for `C/C(C=O)=C\c1ccc2c(c1)OCO2`, the growth was 114%.

On to `Cc1ccc(/C=C(\C#N)C(=O)Nc2ncc(Cc3cc(Cl)ccc3Cl)s2)o1`, for which the growth was 65.4%.

For the compound `C[C@@H]1CC[C@@]2(OC1)O[C@H]1C[C@H]3[C@@H]4CC=C5C[C@@H](O[C@@H]6O[C@H](CO)[C@@H](O[C@@H]7O[C@@H](CO)[C@H](O)[C@H]7O)[C@H](O)[C@H]6O[C@@H]6O[C@@H](C)[C@H](O)[C@@H](O)[C@H]6O)CC[C@]5(C)[C@H]4CC[C@]3(C)[C@H]1[C@@H]2C`, the growth was -59.4% (active).

As for `CCOC(=O)c1cn2ncnc(Oc3ccc(NC(=O)NC4CC4)c(F)c3)c2c1C`, the growth is 103%.
